A selection: hits, their analogues and other compounds. The true share with any hit is near 14%.
NS1 function inh: inhibitors of influenza NS1 protein function. Potency, µM (series often up to 46.1 µM), inactives show top-dose activity, positive = more growth. 270,000 tested, 0.4% active. AID 2326; calls by dose curve; also: potency is read from the fitted curve at half-maximal effect; actives are rising curves; nearly all actives have a fitted effect of over 50% in size
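OD600 was taken as the measure of yeast growth restored by compound in an NS1-expressing S. cerevisiae strain. Cells had been washed out of glucose medium and diluted 1:100 into galactose -URA medium, pH 6.0.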
CHX counter: counter-screen for Shiga toxin inhibitors: cycloheximide protein synthesis inhibition; cell reporter, cycloheximide protein synthesis inhibition counterscreen; max response, %; 300,000 tested, 12% active; AID 2314; in the data active = max response mostly above about 13%, no sharp cut-off; inactive = mostly below about 14%; also: read at 38.3 µM for the half of the compounds with a filed dose; 0% is about no effect
Giardia FBPA inh: inhibitors of Giardia lamblia fructose-1,6-bisphosphate aldolase | purified Giardia FBPA | 290,000 tested, 0.71% active | A8B2U2 | Potency, µM (doses to about 59.6 µM), for inactives: at the top dose activity, negative = inhibition, most hits filed as inhibitors; also: potency is read from the fitted curve at half-maximal effect; % is scaled to controls: 0 for no effect and ±100 for the full control effect; nearly all actives have a fitted effect of over 55% in size
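Giardia FBPA (40 nM reagent) was preincubated 10 min at RT with compound (up to 57.5 uM final), then substrate plus GAPDH/TPI/NAD/arsenate coupling system with diaphorase/resazurin was added; resorufin fluorescence (525/598 nm) was read after 20 min.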
LmPK inhibitor: inhibitors of Leishmania mexicana pyruvate kinase | Q27686 | purified LmPK, Kinase-Glo ATP luminescence, 1 h | Potency, µM (top dose mostly 57.5 µM), for inactives: at the highest dose activity change, negative = inhibition, actives largely listed as inhibitors | 290,000 tested, 0.37% active | AID 1721; also: potency is read from the fitted curve at half-maximal effect; % is scaled to controls: 0 for no effect and ±100 for the full control effect
Target sequence (Q27686 whole entry, looked up): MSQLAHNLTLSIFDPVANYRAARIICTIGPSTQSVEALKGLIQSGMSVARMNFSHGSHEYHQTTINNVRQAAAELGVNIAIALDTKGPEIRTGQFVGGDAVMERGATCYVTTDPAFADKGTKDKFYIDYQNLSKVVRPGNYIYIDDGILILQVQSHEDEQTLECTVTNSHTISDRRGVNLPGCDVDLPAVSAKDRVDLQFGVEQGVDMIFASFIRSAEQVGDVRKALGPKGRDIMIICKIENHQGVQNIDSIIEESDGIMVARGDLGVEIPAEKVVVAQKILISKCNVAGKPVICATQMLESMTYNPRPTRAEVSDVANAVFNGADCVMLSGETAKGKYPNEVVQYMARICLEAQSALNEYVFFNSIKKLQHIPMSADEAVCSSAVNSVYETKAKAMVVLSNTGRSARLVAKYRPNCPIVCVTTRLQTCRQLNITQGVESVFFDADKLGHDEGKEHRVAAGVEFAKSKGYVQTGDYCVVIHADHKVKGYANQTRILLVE
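0.1 nM LmPK, 0.5 mM PEP, 0.1 mM ADP; 50 mM imidazole pH 7.2, 7 mM MgCl2, 50 mM KCl; 1 h RT. Kinase-Glo luminescence readout, normalized to no-enzyme (full inhibition) and uninhibited wells.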
Shiga inhibitor: inhibitors of Shiga toxin in Vero cells | Vero cells, Shiga toxin protein synthesis inhibition reporter | inhibition, % at 38.7 µM | 290,000 tested, 9.2% active | AID 2315; in the data active = inhibition mostly above about 28%, no sharp cut-off; inactive = mostly below about 43%; also: 0% is about no effect
* = called active by the depositor; ? = inconclusive; . = no result shown; + = active, no number; [ ] = remark or other dose. Unless noted, calls follow the shape of the dose curve; as a rule, active = well fitted curve in the direction sought with a large enough effect; inconclusive = small, poorly fitted or top-dose-only effect, or another doubt; inactive = no such curve, though single readings can be large; an effect the other way counts as inactive or inconclusive.

SMILES	NS1 function inh	CHX counter	Giardia FBPA inh	LmPK inhibitor	Shiga inhibitor
CC(=O)c1cccc(Nc2nc(-c3sc(C)nc3C)cs2)c1	-14%	12*	-10%	1%	20
O=C(OCc1ccccc1)N1CCc2ccccc21	-29%	43*	7%	-19%	82*
COc1ccccc1NC(=O)CCN1C(=O)C2CC=CCC2C1=O (configuration not stated)	-7%	-2	4%	-1%	-8
O=c1c2c(-c3ccccc3)csc2nc2n1CCC2	-47%	-1	5%	5%	-1
COc1ccc(CC(=O)Nc2ccccc2NC(=O)Cc2ccc(OC)cc2)cc1	1%	-1	11%	-1%	-6
Cc1ccc(OCC(=O)Nc2ccc(NC(=O)c3ccccc3)c(C)c2)cc1	12%	-1	.	0%	6
CCC(=O)Nc1ccc(NC(=O)c2ccc3c(c2)OCO3)cc1	4%	9	6%	-3%	24
N#Cc1nc(-c2cccs2)oc1NCc1ccccc1	-45%	24*	-2%	2%	29
Cc1cc(NC(=O)CSc2nnc(-c3ccc4c(c3)OCCO4)o2)no1	-4%	22*	11%	-3%	121*
Cc1nc2ccc(NC(=O)c3cncc(Br)c3)cc2s1	-4%	32*	1%	1%	102*
COc1ccc(C(=O)N/N=C(\C)c2ccc3c(c2)C2C=CCC2C(c2ccccc2)N3)cc1 (configuration not stated)	21%	20*	?	-4%	31
Cc1ccc(C(=O)NCCc2cccc(Cl)c2)cc1[N+](=O)[O-]	-28%	38*	-1%	-2%	+
COC(=O)C1=C(C)NC(C)=C(C(=O)OCCSc2ccccc2)C1C (configuration not stated)	.	13*	-11%	.	23*
CC/C(=N\NC(=O)Nc1ccccc1)c1c(O)n(Cc2ccccc2)c(=O)[nH]c1=O	0%	35*	1%	1%	105*
CC1=NN(C(=O)c2nn(C)cc2Br)C(O)(C(F)(F)F)C1 (configuration not stated)	-2%	35*	2%	-6%	60*
C/C(CCC(=O)OC[C@@H]1O[C@H](C#Cc2ccccc2)C=C[C@@H]1Oc1ccc(C)cc1)=N/O[C@@H](C)c1cn([C@H](CO)Cc2ccccc2)nn1	.	.	3%[12.9 µM]	.	.
O=C(Nc1ccc2c(c1)OCO2)c1ccc(CN2CCOCC2)cc1	11%	40*	-2%	0%	60*
CCN(CC)S(=O)(=O)c1ccc(OC)c(NC(=S)Nc2cccc(C)c2C)c1	18%	24*	-1%	1%	-14
O=C(Nc1nc(-c2ccc3c(c2)OCCO3)cs1)C1CCCC1	4%	49*	-17%	13%	149*
OC[C@@H](O)[C@@H](O)[C@@H](O)[C@@H](O)c1nc2ccc(Cl)cc2[nH]1	1%	.	.	.	.
Cc1ccc(Oc2ccc(NC(=O)c3ccco3)cc2)cc1	-219%	67*	-10%	-3%	99*
COC(=O)[C@@]1(Cc2ccccc2)[C@H]2c3cc(C(=O)N4CCCC4)[nH]c3C[C@H]2CN1C(=O)c1ccccc1	.	.	-3%	.	.
COC(=O)c1ccc(NC(=S)NC(=O)C2CCC2)cc1	-27%	26*	.	-7%	64*
CCc1ccccc1NC(=O)NNC(=O)CCc1ccc(OC)cc1	2%	-2	8%	9%	-2
COc1ccc(-c2oc3cccnc3c2C#CCO)cc1	-15%	-2	1%	5%	-7
SMILES	NS1 function inh	CHX counter	Giardia FBPA inh	LmPK inhibitor	Shiga inhibitor
CCN1C(=O)/C(=C\N2CCCCCC2)SC1=S	-18%	15*	3%	0%	23
Cc1ccc(-c2nc3ncccc3o2)cc1NC(=O)C(C)(C)C	8%	-3	-5%	3%	-6
O=C(C[n+]1ccc(C(=O)N/N=C/c2ccc(Cl)cc2Cl)cc1)c1ccccc1	0%	9	0%	7%	21
CC(=O)c1ccc(N2CCN(S(=O)(=O)c3ccc4c(c3)NC(=O)CC(=O)N4)CC2)cc1	-12%	24*	.	-13%	55*
CN(C)c1ncc2nc(-c3ccc(Cl)cc3)c(=O)n(C3CC3)c2n1	.	.	-1%	.	.
CC1CCN(C(=O)C2CCN(S(=O)(=O)c3ccc(-n4cnnn4)cc3)CC2)CC1	10%	-4	-6%	0%	-3
Cc1noc(C)c1C(=O)N1CCC[C@@]2(CCN(Cc3ccc(C#N)cc3)C2)C1	.	.	-8%	.	.
N#Cc1cccc(NC(=O)N2CC[C@@]3(CCCNC3)C2)c1	.	.	-6%	.	.
CCCCc1cc(=O)oc2cc(OS(C)(=O)=O)ccc12	-20%	20*	-4%	-2%	-33
O=C(COC(=O)c1ccco1)Nc1ccc2c(c1)OCO2	3%	25*	-4%	3%	53*
COc1ccc(C(=O)COC(=O)c2cccnc2SC)cc1	1%	30*	-3%	-12%	48
CCn1nc(/C=C/c2ccccc2)nc2c(=O)n(C)c(=O)nc1-2	-2%	11	1%	5%	29
Cc1nn(C)c(C)c1CNC(=O)Nc1cccc(Cl)c1C	.	32*	1%	-1%	49
COc1cccc(-c2nnc(SCC(=O)N3CCCc4ccccc43)o2)c1	-9%	10	-2%	0%	19*
Cc1ccc(N(CC(=O)NCc2ccccc2)C(=O)c2csnn2)cc1	21%	15	16%	-3%	31
CCCCCCCCCCCCOCCOCCOCCOCCOCCOCCOCCOCCOCCO	.	-1	8%	.	6
O=C(CC1C(=O)NCCN1C/C=C/c1ccccc1)NCCCC1CCCC1 (configuration not stated)	2%	37*	14%	2%	75*
CC(/C=N/NC(=O)c1nn(C)c(C)c1Br)=C\c1ccccc1	-50%	63*	1%	0%	117*
CN1CCN(C(=O)/C=C/c2ccc(Cl)c(Cl)c2)CC1	6%	37*	1%	5%	30
Fc1cccc(NC(=S)N2CCCCC2)c1	-4%	-2	0%	0%	-8

Bioassay records deposited in PubChem by National Center for Advancing Translational Sciences (NCATS).
